Measurements from PubChem BioAssay (NCATS).
Results filed as inconclusive are left out. Calls of active or inactive are those of the source. Unless noted, the call rests on the fitted dose curve; in most records, active means well fitted curve in either direction with a large enough effect (not every such curve was filed as active); inconclusive means small, poorly fitted or top-dose-only effect, or another doubt; inactive means flat fitted curve, though single readings scatter.

Tests used:
[1] = AP1 Signaling Pathway (AID 357); settings: ME-180 AP-1-bla reporter, EGF-induced, beta-lactamase ratio, 5 h; at 7.69 µM (top of the series) unless noted; further: on the % scale 0 is the no-effect control and ±100 the full control effect
Outline: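 AP-1-bla ME-180 cells with beta-lactamase reporter under AP-1 response element, stimulated with EC50 EGF; compounds titrated, 5 hours at 37 degrees Celsius. CCF4 read at 460/530 nm ratio; positive and negative modulators judged by AC50.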

[2] = Stat Signaling Pathway (AID 446); settings: ME-180 SIE beta-lactamase reporter, IL-6 stimulated, 5 h; at 7.69 µM (top of the series) unless noted;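 further: ME-180 cervical cancer cells given 40 pM IL-6 alongside compound; SIE-controlled beta-lactamase reporter measured as 460/530 nm FRET emission ratio; on the % scale 0 is the no-effect control and ±100 the full control effect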
Outline: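 ME-180 SIE-bla cells; overnight plating; cpd + IL-6 40 pM, 5 h, 37 C; LiveBLAzer 2.5 h RT; 460/530 nm emission ratio. Normalized to 300 pM IL-6 and 125 nM JAK inhibitor controls.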

[3] = target: Glucocorticoid receptor (Homo sapiens) (UniProt P04150); test: GR-EFC Redistribution (AID 451; calls by dose curve; further: potency means the concentration at half of the fitted maximal effect); settings: CHO-K1 GR-EFC translocation, beta-gal luminescence, 2 h
Outline: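 CHO-K1 cells expressing nuclear EA and GR-ED fragments of b-gal; compounds titrated up to 46 uM final, 2 h at 37 C. GR nuclear translocation read as complemented b-gal luminescence after 1 h RT detection.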

[4] = target: Mitogen-activated protein kinase 10 (Mus musculus) (UniProt Q61831); test: JNK3 AlphaScreen Assay (AID 530);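 further: kinase came from lysate of stimulated human HepG2 cells; signal reports phosphorylation of biotinylated GST-cJun 1-79 at Ser73 with 10 µM ATP; on the % scale 0 is the no-effect control and ±100 the full control effect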
Outline: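 Pre-activated (IL-1β/TNFα) JNK3 in HepG2 lysates phosphorylates biotin-GST-cJun(1-79), 10 uM ATP; anti-phospho-cJun(Ser73) AlphaScreen read at room temperature, pH 7.6 Tris buffer. Compounds pre-incubated 15 min as titrations.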

[5] = Cell Viability - Hek293 (AID 427;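 active means compounds whose dose-response curve shows a full or clear partial loss of cell viability, called from curve shape rather than a numeric limit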;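 further: potency means the concentration at half of the fitted maximal effect; cells exposed to compound for 40 hours at 37 °C before reading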); settings: qHTS
Outline: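 Luminescent ATP read-out (CellTiter-Glo, 20 min RT) after 40 hr compound exposure at 37 °C in complete medium. Signal normalized to DMSO (basal) and 100 uM tamoxifen (100% inhibition); concentration-response fitted with the standard Hill equation to give AC50.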

[6] = Cell Viability - HepG2 (AID 433; calls by dose curve;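 further: potency means the concentration at half of the fitted maximal effect; potency for ATP loss meaning cytotoxicity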); settings: qHTS
Outline: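 Read-out is luciferase-based quantitation of cellular ATP as a measure of viable HepG2 cells after 40 h treatment at 37 °C. Signal decrease is scaled between DMSO-only and 100 uM tamoxifen controls, with AC50 fitted by the Hill equation.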

[7] = Cell Viability - SK-N-SH (AID 435; calls by dose curve;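 further: potency means the concentration at half of the fitted maximal effect; compound exposure lasted 40 h at 37 °C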); settings: SK-N-SH neuroblastoma cell viability qHTS
Outline: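 Luminescent ATP signal served as the viability read-out after 40 hours of compound treatment of human neuroblastoma SK-N-SH cells. Concentration-response data, scaled between DMSO and 100 uM tamoxifen, gave AC50 values by standard Hill modeling.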

[8] = Cell Viability - Renal Proximal Tubule (AID 545; active means well fitted curve in the direction sought with a large enough effect; an effect the other way counts as inactive or inconclusive;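 further: 0% = DMSO only and -100% = 100 µM tamoxifen; nearly all actives have a fitted effect of over 40% in size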)
Outline: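 Luminescent ATP signal (CellTiter-Glo) served as the viability read-out after 40 hr compound exposure of freshly isolated rat proximal tubule cells at 37 °C. Concentration-dependent ATP loss was fitted with the Hill equation to give AC50.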

[9] = Cellular Toxicity (caspase-3) HUV-EC-C (AID 656; active means well fitted curve in the direction sought with a large enough effect; an effect the other way counts as inactive or inconclusive;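 further: 0% = DMSO basal and 100% = 100 µM tamoxifen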)
Outline: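 qHTS; HUV-EC-C, 1000 cells/well; 5 hr settle, 16 hr cmpd, 37°C; Caspase-Glo 3/7, 20 min RT; luminescence. Norm: DMSO = 0%, tamoxifen 100 uM = 100%. Hill-fit AC50.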

[10] = Cellular Toxicity (caspase-3) SHSY5Y (AID 657; active means well fitted curve in the direction sought with a large enough effect; an effect the other way counts as inactive or inconclusive;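 further: cells exposed to compound for 16 hours at 37 °C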)
Outline: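 qHTS, SH-SY5Y, 1500 cells/well, 5 h pre-incubation 37 °C; compound 16 h 37 °C; Caspase-Glo 3/7 1 h RT; luminescence. Norm.: DMSO = 0, 10 uM staurosporine = 100%. Hill fit → AC50.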

[11] = Cellular Toxicity (caspase-3) MRC-5 (AID 659; active means well fitted curve in the direction sought with a large enough effect; an effect the other way counts as inactive or inconclusive;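 further: 0% = DMSO basal and 100% = 10 µM staurosporine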)
Outline: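 MRC-5 human normal lung fibroblasts, 1500 cells/well, treated 16 h at 37 °C in complete medium. Caspase 3/7 measured by Caspase-Glo luminescence after 1 h at room temperature. Normalized to DMSO and 10 uM staurosporine; AC50 from Hill fit.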

[12] = MultiTox-Fluor Cytotoxicity Assay - LYMP1-002 - Live Cells (AID 955; active means well fitted curve in the direction sought with a large enough effect; an effect the other way counts as inactive or inconclusive;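 further: cells exposed to compound for 16 hours; on the % scale 0 is the no-effect control and ±100 the full control effect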)
Outline: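 Read-out is live-cell protease activity (cell-permeant GF-AFC substrate, fluorescence Ex/Em=405/510), where a decrease indicates acute toxicity. Human lymphoblastoid cells were treated 16 hours at 37 C in a concentration series, and AC50 values came from standard Hill modelling.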

[13] = Cell Viability - LYMP1-003 - Assay at 24 hr (AID 963; active means well fitted curve in the direction sought with a large enough effect; an effect the other way counts as inactive or inconclusive;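 further: plate controls were DMSO only for no effect and tetraoctylammonium bromide positive control for full effect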)
Outline: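 Cells seeded at 2500/well, 5 hr at 37 C; compounds added; 24 hr at 37 C; CellTiter-Glo added, 30 min room temperature; luminescence read. Decrease in ATP taken as cytotoxicity, AC50 from Hill modelling.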

[14] = Cell Viability - LYMP2-009 (AID 968; active means well fitted curve in the direction sought with a large enough effect; an effect the other way counts as inactive or inconclusive;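 further: cells exposed to compound for 24 h at 37 °C; 0% = DMSO alone and the full-kill end = tetraoctylammonium bromide at 92 µM; nearly all actives have a fitted effect of over 55% in size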)
[15] = Cell Viability - LYMP2-017 (AID 972; active means well fitted curve in the direction sought with a large enough effect; an effect the other way counts as inactive or inconclusive;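 further: cells exposed to compound for 24 hours at 37 °C; on the % scale 0 is the no-effect control and ±100 the full control effect; nearly all actives have a fitted effect of over 55% in size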)
Outline: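 2500 cells/well, 5 h 37 C; cpd 24 h 37 C in complete medium; CellTiter-Glo, 30 min RT; luminescence (ATP). AC50 via Hill fit, qHTS.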

[16] = Cell Viability - LYMP2-025 (AID 976; active means well fitted curve in the direction sought with a large enough effect; an effect the other way counts as inactive or inconclusive;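 further: cells exposed to compound for 24 h at 37 °C; plate controls were DMSO only for no effect and tetraoctylammonium bromide control for full effect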)
Outline: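 Seed 2500 LYMP2-025 cells/well; 5 hr at 37 C; add compound; 24 hr at 37 C; add CellTiter-Glo; 30 min RT; read luminescence. AC50 from Hill-modelled concentration-response.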

[17] = Cell Viability - LYMP2-024 (AID 988; active means well fitted curve in the direction sought with a large enough effect; an effect the other way counts as inactive or inconclusive;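 further: plate controls were DMSO only for no effect and 92 µM tetraoctylammonium bromide for full effect; nearly all actives have a fitted effect of over 60% in size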)
Outline: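 Steps: seed 2500 cells/well, 5 hr 37 C; add compound, 24 hr 37 C; add CellTiter-Glo, 30 min room temperature; read luminescence. AC50 derived by Hill modelling of concentration-dependent ATP loss.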

[18] = Cell Viability - LYMP1-002 - Assay at 40 hr (AID 994; active means well fitted curve in the direction sought with a large enough effect; an effect the other way counts as inactive or inconclusive;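 further: 0% = DMSO only and full inhibition = 92 µM tetraoctylammonium bromide; nearly all actives have a fitted effect of over 60% in size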)
Outline: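 Luminescent ATP signal served as the viability readout, with decreases taken as toxicity. Cells were treated with compounds across a concentration range for 40 hours at 37 C, and AC50 values came from standard Hill modeling.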

[19] = target: Peroxisome proliferator-activated receptor alpha (Homo sapiens) (UniProt Q07869); test: qHTS assay for small molecule agonists of the peroxisome proliferator-activated receptor alpha (PPARalpha) signaling pathway (AID 651778; active means well fitted curve in the direction sought with a large enough effect; an effect the other way counts as inactive or inconclusive; further: % of control where 0% means no effect); settings: PathHunter PPARalpha complementation, chemiluminescence, 6 h; hits give high values
Outline: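 Enzyme-fragment complementation assay in which ligand-bound PPARalpha translocates and forms an active enzyme that generates chemiluminescence. Cells were plated overnight, exposed to compound for 6 hr at 37 C, and then given detection reagent for 60 min at room temperature.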

[20] = qHTS assay for small molecule agonists of the antioxidant response element (ARE) signaling pathway measured by Nrf2-dependant transcriptional activity - cell viability counter screen (AID 720653; active means well fitted curve in the direction sought with a large enough effect in the repeat runs; an effect the other way counts as inactive or inconclusive; further: on the % scale 0 is the no-effect control and ±100 the full control effect); settings: ARE-bla HepG2 viability, CellTiter-Glo ATP luminescence, 16 h; hits give low values
Outline: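 ARE-bla HepG2 cells treated with compounds for 16 h at 37C; this counter screen measures viability as intracellular ATP by CellTiter-Glo luminescence after 30 min at room temperature.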

Glucocorticoid receptor (Homo sapiens), sequence (P04150 whole entry, looked up, the tested form may be a part): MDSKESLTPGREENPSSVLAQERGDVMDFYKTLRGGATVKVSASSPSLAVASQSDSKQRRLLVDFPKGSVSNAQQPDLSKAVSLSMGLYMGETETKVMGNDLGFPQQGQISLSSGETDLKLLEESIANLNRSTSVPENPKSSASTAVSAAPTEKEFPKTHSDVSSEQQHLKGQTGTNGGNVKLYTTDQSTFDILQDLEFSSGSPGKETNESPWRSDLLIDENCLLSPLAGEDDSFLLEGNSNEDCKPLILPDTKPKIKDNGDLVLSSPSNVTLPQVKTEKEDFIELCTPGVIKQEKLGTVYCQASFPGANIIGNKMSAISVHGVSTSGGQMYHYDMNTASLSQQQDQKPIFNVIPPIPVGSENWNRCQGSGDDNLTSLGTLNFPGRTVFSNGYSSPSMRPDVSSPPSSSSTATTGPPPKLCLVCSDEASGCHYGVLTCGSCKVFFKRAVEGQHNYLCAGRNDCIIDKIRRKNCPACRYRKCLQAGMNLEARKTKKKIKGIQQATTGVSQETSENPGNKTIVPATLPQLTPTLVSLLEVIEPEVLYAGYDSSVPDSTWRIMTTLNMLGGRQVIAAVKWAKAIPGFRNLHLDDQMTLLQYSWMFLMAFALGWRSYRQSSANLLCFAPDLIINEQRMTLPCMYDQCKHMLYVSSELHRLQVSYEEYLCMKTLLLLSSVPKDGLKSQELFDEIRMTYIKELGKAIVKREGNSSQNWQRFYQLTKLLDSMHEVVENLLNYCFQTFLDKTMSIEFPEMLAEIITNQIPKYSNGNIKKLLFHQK
Peroxisome proliferator-activated receptor alpha (Homo sapiens), sequence (Q07869 whole entry, looked up, the tested form may be a part): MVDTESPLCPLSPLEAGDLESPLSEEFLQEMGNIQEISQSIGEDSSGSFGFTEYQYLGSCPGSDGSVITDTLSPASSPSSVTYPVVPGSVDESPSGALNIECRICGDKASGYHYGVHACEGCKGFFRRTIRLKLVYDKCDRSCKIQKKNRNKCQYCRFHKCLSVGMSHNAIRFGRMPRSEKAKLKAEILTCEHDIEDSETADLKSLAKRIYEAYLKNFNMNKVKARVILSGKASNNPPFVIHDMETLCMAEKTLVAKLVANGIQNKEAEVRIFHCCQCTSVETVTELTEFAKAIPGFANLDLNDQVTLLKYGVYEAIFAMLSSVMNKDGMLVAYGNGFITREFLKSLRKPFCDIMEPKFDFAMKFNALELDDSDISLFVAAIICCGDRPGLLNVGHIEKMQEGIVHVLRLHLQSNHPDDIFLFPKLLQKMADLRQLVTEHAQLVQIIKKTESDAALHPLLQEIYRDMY

COc1ccc2c(c1O)-c1cccc3c1[C@H](C2)N(C)CC3
inactive: activity change, negative = inhibition [1] -2.14% [at 38 µM] | activity, negative = inhibition [2] 28.1% [at 38 µM] | Potency [3] > 46 µM | Potency [4]

N[C@H](Cn1cc(I)c(=O)[nH]c1=O)C(=O)O
inactive: activity change, negative = inhibition [1] 10.7% [at 38 µM] | activity, negative = inhibition [2] -6.5% [at 38 µM] | Potency [3] > 46 µM | Potency [4]

CCNC(=O)[C@@H]1O[C@@H](n2cnc3c(N)ncnc32)[C@@H](O)[C@H]1O
inactive: activity change, negative = inhibition [1] -6.61% [at 38 µM] | activity, negative = inhibition [2] 24.4% [at 38 µM] | Potency [3] > 46 µM | Potency [4]

CC(C)[C@@]1(NC(=O)[C@@H]2C=C3c4cccc5[nH]cc(c45)C[C@@H]3N(C)C2)O[C@]2(O)[C@H]3CCCN3C(=O)[C@H](Cc3ccccc3)N2C1=O
inactive: activity change, negative = inhibition [1] -14% [at 38 µM] | activity, negative = inhibition [2] 8.76% [at 38 µM] | Potency [3] > 46 µM | Potency [4]

C[N+]1(C)CCc2cc3c(cc2[C@@H]1[C@@H]1OC(=O)c2c1ccc1c2OCO1)OCO3
inactive: activity change, negative = inhibition [1] -3.72% [at 38 µM] | activity, negative = inhibition [2] 13.3% [at 38 µM] | Potency [3] > 46 µM

N[C@H](Cn1ccc(=O)[nH]c1=O)C(=O)O
inactive: activity change, negative = inhibition [1] -6.11% [at 38 µM] | activity, negative = inhibition [2] 4.92% [at 38 µM] | Potency [3] > 46 µM

CO[C@@H]1CC=C2CCN3CCC4=C(CC(=O)OC4)[C@]23C1
inactive: activity change, negative = inhibition [1] 6.22% [at 38 µM] | activity, negative = inhibition [2] -4.68% [at 38 µM] | Potency [3] > 46 µM | Potency [4]

CC(=O)[C@@H]1CC[C@H]2[C@H]3CC[C@H]4C[C@@H](O)CC[C@]4(C)[C@@H]3CC[C@]12C
inactive: activity change, negative = inhibition [1] 11.2% [at 38 µM] | activity, negative = inhibition [2] -25.9% [at 38 µM] | Potency [3] > 46 µM | Potency [4]

C[C@@]12CC[C@H]3[C@@H](CC=C4C[C@H](OS(=O)(=O)O)CC[C@]43C)[C@H]1CCC2=O
inactive: activity change, negative = inhibition [1] -6.95% [at 38 µM] | activity, negative = inhibition [2] -15.3% [at 38 µM] | Potency [3] > 46 µM | Potency [4]

CN1C[C@@H](CS(=O)(=O)N(C)C)C[C@H]2c3cccc4c3c(cn4C)C[C@@H]21
inactive: activity change, negative = inhibition [1] 2.96% [at 38 µM] | activity, negative = inhibition [2] -10.8% [at 38 µM] | Potency [3] > 46 µM

CCCN1CC[C@@H]2c3cc(O)ccc3CC[C@H]21
inactive: activity change, negative = inhibition [1] -14.4% [at 38 µM] | activity, negative = inhibition [2] -6.76% [at 38 µM] | Potency [3] > 46 µM | Potency [4]

NC(=O)CN1C[C@@H](O)CC1=O
inactive: activity change, negative = inhibition [1] 2.98% [at 38 µM] | activity, negative = inhibition [2] -8.38% [at 38 µM] | Potency [3] > 46 µM

N[C@H](Cn1oc(=O)[nH]c1=O)C(=O)O
inactive: activity change, negative = inhibition [1] 0.495% [at 38 µM] | activity, negative = inhibition [2] 6.66% [at 38 µM] | Potency [3] > 46 µM | Potency [4]

C[Se]C[C@@H](N)C(=O)O
inactive: activity change, negative = inhibition [1] 1.98% [at 38 µM] | activity, negative = inhibition [2] -28.4% [at 38 µM] | Potency [3] > 46 µM | Potency [4]

C[C@@]12CC[C@H]3[C@@H](CC[C@@H]4C[C@H](O)CC[C@]43C)[C@H]1CC[C@H]2O
inactive: activity change, negative = inhibition [1] -12.3% [at 38 µM] | activity, negative = inhibition [2] 24.5% [at 38 µM] | Potency [3] > 46 µM | Potency [4]

CC(C)C[C@H](NP(=O)(O)O[C@@H]1O[C@@H](C)[C@@H](O)[C@@H](O)[C@H]1O)C(=O)N[C@@H](Cc1c[nH]c2ccccc12)C(=O)O
inactive: activity change, negative = inhibition [1] 5.95% [at 38 µM] | activity, negative = inhibition [2] 14.9% [at 38 µM] | Potency [3] > 46 µM | Potency [4]

N[C@H](CCl)C(=O)O
inactive: activity change, negative = inhibition [1] 0.76% [at 38 µM] | activity, negative = inhibition [2] -9.55% [at 38 µM] | Potency [3] > 46 µM | Potency [4]

ClC(Cl)Br
inactive: Potency [5] > 92 µM | Potency [6] > 92 µM | Potency [7] > 92 µM | outcome [8] | outcome [9] | outcome [10] | outcome [11] | outcome [12] | outcome [13] | Potency [14] | Potency [15] | Potency [16] | Potency [17] | Potency [18] | max response [19] -1.39% | max response [20] 9.16%
